Measured values published in PubChem BioAssay (EPA / NIEHS).
The source made the active and inactive calls. The calls were made as follows: active = hit-call score of the fitted dose curve at least 0.9, where 1 is the maximum; inactive = score below 0.9.

Assays:
[1] = read-out: Interleukin-6 (IL6), IL6 (gene 3569); experiment: BSK_CASM3C_IL6: BioMAP Diversity Plus: CASM3C Assay for Interleukin-6 (IL6) Biomarker Activity for (AID 2283040); conditions: primary human coronary artery smooth muscle cells; actives raise or lower the signal
[2] = read-out: Tissue plasminogen activator (tPA), PLAT (gene 5327); experiment: BSK_BE3C_tPA: BioMAP Diversity Plus: BE3C Assay for Tissue plasminogen activator (tPA) Biomarker Activity (AID 2283041); conditions: primary human bronchial epithelial cells; actives raise or lower the signal;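 as to outcome: tPA level quantified by ELISA one day after compound addition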
Outline: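 Using human lung primary bronchial epithelial cells, tPA was measured by ELISA 24 h after dosing; data fitted relative to DMSO.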

[3] = read-out: Interleukin-8 (IL8), CXCL8 (gene 3576); experiment: BSK_CASM3C_IL8: BioMAP Diversity Plus: CASM3C Assay for Interleukin-8 (IL8) Biomarker Activity (AID 2283042); conditions: primary human coronary artery smooth muscle cells; actives raise or lower the signal;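 also: IL-8 protein level quantified by ELISA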
[4] = read-out: Human Leukocyte Antigen - DR isotype (HLADR), HLA-DRA (gene 3122); experiment: BSK_CASM3C_HLADR: BioMAP Diversity Plus: CASM3C Assay for Human Leukocyte Antigen - DR isotype (HLADR) Biomarker Activity (AID 2283043); conditions: primary human coronary artery smooth muscle cells; actives raise or lower the signal;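 also: cell-surface HLA-DR protein level quantified by ELISA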
[5] = read-out: Macrophage colony-stimulating factor (MCSF), CSF1 (gene 1435); experiment: BSK_CASM3C_MCSF: BioMAP Diversity Plus: CASM3C Assay for Macrophage colony-stimulating factor (MCSF) Biomarker Activity (AID 2283044); conditions: primary human coronary artery smooth muscle cells; actives raise or lower the signal;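 also: M-CSF protein amount quantified by ELISA after 24 h exposure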
[6] = read-out: Low-density lipoprotein receptor (LDLR), LDLR (gene 3949); experiment: BSK_CASM3C_LDLR: BioMAP Diversity Plus: CASM3C Assay for Low-density lipoprotein receptor (LDLR) Biomarker Activity (AID 2283045); conditions: primary human coronary artery smooth muscle cells; actives raise or lower the signal;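 also: LDLR protein level on the cell surface quantified by ELISA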
[7] = read-out: Monocyte Chemoattractant Protein-1 (MCP1), CCL2 (gene 6347); experiment: BSK_CASM3C_MCP1: BioMAP Diversity Plus: CASM3C Assay for Monocyte Chemoattractant Protein-1 (MCP1) Biomarker Activity (AID 2283046); conditions: primary human coronary artery smooth muscle cells; actives raise or lower the signal;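 also: MCP-1 level quantified by ELISA 24 h after dosing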
[8] = BSK_CASM3C_Proliferation: Cell Proliferation Assessment in the BioMAP Diversity Plus: CASM3C Assay (AID 2283047); conditions: primary human coronary artery smooth muscle cells;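 also: sulforhodamine B total protein stain as relative cell number at 560 nm; sub-confluent cells exposed 48 h before staining; fitted both ways against DMSO so gain or loss of cell number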
[9] = read-out: Monokine induced gamma interferon (MIG), CXCL9 (gene 4283); experiment: BSK_CASM3C_MIG: BioMAP Diversity Plus: CASM3C Assay for Monokine induced gamma interferon (MIG) Biomarker Activity (AID 2283048); conditions: primary human coronary artery smooth muscle cells; actives raise or lower the signal;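 also: MIG protein level measured by ELISA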
[10] = read-out: serum amyloid A (SAA), SAA1 (gene 6288); experiment: BSK_CASM3C_SAA: BioMAP Diversity Plus: CASM3C Assay for serum amyloid A (SAA) Biomarker Activity (AID 2283049); conditions: primary human coronary artery smooth muscle cells; actives raise or lower the signal;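 also: SAA protein level quantified by ELISA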
[11] = BSK_CASM3C_SRB: Viability Assessment in the BioMAP Diversity Plus: CASM3C Assay (AID 2283050); conditions: primary human coronary artery smooth muscle cells;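 also: cells exposed to compound for 24 h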
[12] = read-out: Thrombomodulin, THBD (gene 7056); experiment: BSK_CASM3C_Thrombomodulin: BioMAP Diversity Plus: CASM3C Assay for Thrombomodulin Biomarker Activity (AID 2283051); conditions: primary human coronary artery smooth muscle cells; actives raise or lower the signal;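 also: thrombomodulin protein level measured by ELISA 24 h after dosing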
[13] = read-out: Tissue Factor, F3 (gene 2152); experiment: BSK_CASM3C_TissueFactor: BioMAP Diversity Plus: CASM3C Assay for Tissue Factor Biomarker Activity (AID 2283052); conditions: primary human coronary artery smooth muscle cells; actives raise or lower the signal;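 also: cell surface tissue factor protein level read by ELISA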
[14] = read-out: Interferon-gamma inducible Protein 10 (IP10), CXCL10 (gene 3627); experiment: BSK_hDFCGF_IP10: BioMAP Diversity Plus: hDFCGF Assay for Interferon-gamma inducible Protein 10 (IP10) Biomarker Activity (AID 2283053); conditions: primary human foreskin fibroblasts; actives raise or lower the signal
Outline: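 Chemical-treated human skin fibroblasts (primary) were sampled at 24 h for IP-10 by ELISA. Both increases and decreases relative to DMSO were scored.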

[15] = read-out: Urokinase-type plasminogen activator receptor (uPAR), PLAUR (gene 5329); experiment: BSK_CASM3C_uPAR: BioMAP Diversity Plus: CASM3C Assay for Urokinase-type plasminogen activator receptor (uPAR) Biomarker Activity (AID 2283054); conditions: primary human coronary artery smooth muscle cells; actives raise or lower the signal;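 also: cell-surface uPAR protein level quantified by ELISA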
[16] = read-out: Vascular cell adhesion molecule 1 (VCAM1), VCAM1 (gene 7412); experiment: BSK_CASM3C_VCAM1: BioMAP Diversity Plus: CASM3C Assay for Vascular cell adhesion molecule 1 (VCAM1) Biomarker Activity (AID 2283055); conditions: primary human coronary artery smooth muscle cells; actives raise or lower the signal;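 also: VCAM-1 protein level quantified by ELISA on the cells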
[17] = read-out: Collagen III, COL3A1 (gene 1281); experiment: BSK_hDFCGF_CollagenIII: BioMAP Diversity Plus: hDFCGF Assay for Collagen III Biomarker Activity (AID 2283056); conditions: primary human foreskin fibroblasts; actives raise or lower the signal
Outline: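 Human foreskin fibroblast primary cultures sampled 24 h after dosing; Collagen III quantified by ELISA. Signal fitted bidirectionally against DMSO baseline.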

[18] = read-out: Epidermal growth factor receptor (EGFR), EGFR (gene 1956); experiment: BSK_hDFCGF_EGFR: BioMAP Diversity Plus: hDFCGF Assay for Epidermal growth factor receptor (EGFR) Biomarker Activity (AID 2283057); conditions: primary human foreskin fibroblasts; actives raise or lower the signal
Outline: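 Cell-based multiplexed assay in primary human foreskin fibroblasts. EGFR is read by ELISA 24 h after treatment and compared with DMSO controls.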

[19] = read-out: Interleukin-8 (IL8), CXCL8 (gene 3576); experiment: BSK_hDFCGF_IL8: BioMAP Diversity Plus: hDFCGF Assay for Interleukin-8 (IL8) Biomarker Activity (AID 2283058); conditions: primary human foreskin fibroblasts; actives raise or lower the signal
Outline: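 Primary human foreskin fibroblasts (hDFCGF system) dosed with chemical; IL-8 measured by ELISA 24 hours later. Bidirectional curve fitting relative to DMSO baseline; cytotoxicity tracked in parallel cultures by SRB total protein staining.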

[20] = BSK_hDFCGF_Proliferation: Cell Proliferation Assessment in the BioMAP Diversity Plus: hDFCGF Assay (AID 2283059); conditions: primary human foreskin fibroblasts;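 also: curves fitted for both rise and fall of signal versus DMSO baseline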
Outline: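 Steps: dose primary human dermal fibroblasts (foreskin); […] fix in 10% TCA; stain with 0.1% SRB; read 560 nm; fit gain or loss of signal against DMSO.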

Cc1nc(-c2ccc3c(c2)CCN(CCC2CCC(NC(=O)/C=C/c4ccc(F)cc4)CC2)CC3)no1 (stereo not given)
outcome [1]: inactive
outcome [2]: inactive
outcome [3]: inactive
AC50 [4]: 9.3 µM (active)
outcome [5]: inactive
outcome [6]: inactive
AC50 [7]: 13.8 µM (active)
AC50 [8]: 5.83 µM (active)
AC50 [9]: 11.7 µM (active)
AC50 [10]: 9.3 µM (active)
AC50 [11]: 9.3 µM (active)
outcome [12]: inactive
outcome [13]: inactive
outcome [14]: inactive
outcome [15]: inactive
AC50 [16]: 6.35 µM (active)
outcome [17]: inactive
outcome [18]: inactive
outcome [19]: inactive
outcome [20]: inactive

CC(C)c1ccc(C(=O)N=C(N)N)cc1S(C)(=O)=O
outcome [1]: inactive
outcome [2]: inactive
outcome [3]: inactive
outcome [4]: inactive
outcome [5]: inactive
outcome [6]: inactive
outcome [7]: inactive
outcome [8]: inactive
outcome [9]: inactive
outcome [10]: inactive
outcome [11]: inactive
outcome [12]: inactive
outcome [13]: inactive
outcome [14]: inactive
outcome [15]: inactive
outcome [16]: inactive
outcome [17]: inactive
outcome [18]: inactive
outcome [19]: inactive
outcome [20]: inactive

O=c1[nH]cc(F)c(=O)[nH]1
outcome [1]: inactive
outcome [2]: inactive
outcome [3]: inactive
outcome [4]: inactive
outcome [5]: inactive
outcome [6]: inactive
outcome [7]: inactive
AC50 [8]: 13.7 µM (active)
outcome [9]: inactive
outcome [10]: inactive
outcome [11]: inactive
outcome [12]: inactive
outcome [13]: inactive
outcome [14]: inactive
outcome [15]: inactive
outcome [16]: inactive
outcome [17]: inactive
outcome [18]: inactive
outcome [19]: inactive
AC50 [20]: 9.52 µM (active)

CC1(C)NC(=O)NC1=O
outcome [1]: inactive
outcome [2]: inactive
outcome [3]: inactive
outcome [4]: inactive
outcome [5]: inactive
outcome [6]: inactive
outcome [7]: inactive
outcome [8]: inactive
outcome [9]: inactive
outcome [10]: inactive
outcome [11]: inactive
outcome [12]: inactive
outcome [13]: inactive
outcome [14]: inactive
outcome [15]: inactive
outcome [16]: inactive
outcome [17]: inactive
outcome [18]: inactive
outcome [19]: inactive
outcome [20]: inactive

Clc1cc(Cl)c(Cl)cc1Cl
outcome [1]: inactive
outcome [2]: inactive
outcome [3]: inactive
outcome [4]: inactive
outcome [5]: inactive
outcome [6]: inactive
outcome [7]: inactive
outcome [8]: inactive
outcome [9]: inactive
outcome [10]: inactive
outcome [11]: inactive
outcome [12]: inactive
outcome [13]: inactive
outcome [14]: inactive
outcome [15]: inactive
outcome [16]: inactive
outcome [17]: inactive
outcome [18]: inactive
outcome [19]: inactive
outcome [20]: inactive

CC1(C)CC(N=C=O)CC(C)(CN=C=O)C1 (stereo not given)
outcome [1]: inactive
outcome [2]: inactive
outcome [3]: inactive
outcome [4]: inactive
outcome [5]: inactive
AC50 [6]: 6.43 µM (active)
outcome [7]: inactive
outcome [8]: inactive
outcome [9]: inactive
outcome [10]: inactive
outcome [11]: inactive
outcome [12]: inactive
outcome [13]: inactive
outcome [14]: inactive
outcome [15]: inactive
outcome [16]: inactive
outcome [17]: inactive
outcome [18]: inactive
outcome [19]: inactive
outcome [20]: inactive

NC(=O)Cn1c(=O)cc(CCN2CCN(c3nccc4sccc34)CC2)c2ccc(F)cc21
outcome [1]: inactive
outcome [2]: inactive
outcome [3]: inactive
outcome [4]: inactive
outcome [5]: inactive
AC50 [6]: 27.5 µM (active)
outcome [7]: inactive
outcome [8]: inactive
outcome [9]: inactive
outcome [10]: inactive
outcome [11]: inactive
outcome [12]: inactive
outcome [13]: inactive
outcome [14]: inactive
outcome [15]: inactive
outcome [16]: inactive
outcome [17]: inactive
outcome [18]: inactive
outcome [19]: inactive
outcome [20]: inactive

CC=Cc1ccc(O)c(OC)c1
outcome [1]: inactive
outcome [2]: inactive
outcome [3]: inactive
outcome [4]: inactive
outcome [5]: inactive
outcome [6]: inactive
outcome [7]: inactive
outcome [8]: inactive
outcome [9]: inactive
outcome [10]: inactive
outcome [11]: inactive
outcome [12]: inactive
outcome [13]: inactive
outcome [14]: inactive
outcome [15]: inactive
outcome [16]: inactive
outcome [17]: inactive
outcome [18]: inactive
outcome [19]: inactive
AC50 [20]: 24.6 µM (active)

Cc1ccc(C)c(C)c1
outcome [1]: inactive
outcome [2]: inactive
outcome [3]: inactive
outcome [4]: inactive
outcome [5]: inactive
outcome [6]: inactive
outcome [7]: inactive
outcome [8]: inactive
outcome [9]: inactive
outcome [10]: inactive
outcome [11]: inactive
outcome [12]: inactive
outcome [13]: inactive
outcome [14]: inactive
outcome [15]: inactive
outcome [16]: inactive
outcome [17]: inactive
outcome [18]: inactive
outcome [19]: inactive
outcome [20]: inactive

COc1ccc(S(=O)(=O)N2C(=O)[C@@](c3ccccc3OC)(N3C[C@H](O)C[C@H]3C(=O)N(C)C)c3cc(Cl)ccc32)c(OC)c1
outcome [1]: inactive
outcome [2]: inactive
outcome [3]: inactive
outcome [4]: inactive
outcome [5]: inactive
outcome [6]: inactive
outcome [7]: inactive
outcome [8]: inactive
outcome [9]: inactive
outcome [10]: inactive
outcome [11]: inactive
outcome [12]: inactive
outcome [13]: inactive
outcome [14]: inactive
outcome [15]: inactive
outcome [16]: inactive
outcome [17]: inactive
outcome [18]: inactive
outcome [19]: inactive
AC50 [20]: 30.5 µM (active)

OC[C@@H](O)[C@@H](O)[C@H](O)[C@H](O)CO
outcome [1]: inactive
outcome [2]: inactive
outcome [3]: inactive
outcome [4]: inactive
outcome [5]: inactive
outcome [6]: inactive
outcome [7]: inactive
outcome [8]: inactive
outcome [9]: inactive
outcome [10]: inactive
outcome [11]: inactive
outcome [12]: inactive
outcome [13]: inactive
outcome [14]: inactive
outcome [15]: inactive
outcome [16]: inactive
outcome [17]: inactive
outcome [18]: inactive
outcome [19]: inactive
outcome [20]: inactive

C1CCC(SSC2CCCCC2)CC1
outcome [1]: inactive
outcome [2]: inactive
outcome [3]: inactive
AC50 [4]: 30.5 µM (active)
outcome [5]: inactive
outcome [6]: inactive
AC50 [7]: 31.5 µM (active)
AC50 [8]: 34.1 µM (active)
outcome [9]: inactive
outcome [10]: inactive
outcome [11]: inactive
AC50 [12]: 14.8 µM (active)
outcome [13]: inactive
AC50 [14]: 30.4 µM (active)
outcome [15]: inactive
AC50 [16]: 28.8 µM (active)
AC50 [17]: 11.7 µM (active)
outcome [18]: inactive
outcome [19]: inactive
AC50 [20]: 15.9 µM (active)

COc1cc(-c2nc(NC(=O)c3cc4cc(C)cc(C)c4n3CC(=O)O)sc2CCC2CCCCC2)c(OC)cc1Cl
AC50 [1]: 4.7 µM (active)
AC50 [2]: 0.969 µM (active)
AC50 [3]: 7.07 µM (active)
AC50 [4]: 5.92 µM (active)
AC50 [5]: 22.9 µM (active)
AC50 [6]: 4.25 µM (active)
AC50 [7]: 8.09 µM (active)
AC50 [8]: 10.8 µM (active)
AC50 [9]: 11.7 µM (active)
AC50 [10]: 8.47 µM (active)
AC50 [11]: 7.05 µM (active)
outcome [12]: inactive
outcome [13]: inactive
AC50 [14]: 0.46 µM (active)
AC50 [15]: 6.56 µM (active)
AC50 [16]: 10.2 µM (active)
AC50 [17]: 0.203 µM (active)
outcome [18]: inactive
AC50 [19]: 2.36 µM (active)
AC50 [20]: 0.128 µM (active)
